PubChem BioAssay (EPA / NIEHS)
Inconclusive results are not listed. Activity calls are given as the source filed them. The calls were made as follows: active = hit-call score of the fitted dose curve at least 0.9, where 1 is the maximum; inconclusive = response in the unintended direction; inactive = score below 0.9.

What was measured:
[1] = Tanguay_ZF_120hpf_SNOU_legacy: (Legacy) Oregon State University Tanguay Lab 120 Hour Post-fertilization zebrafish Assay for Snout Malformation (AID 2283637)
In short: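 Dechorionated zebrafish, individually housed from 6 hpf in covered, sealed wells at 28C with 0.64% DMSO vehicle, were examined at 120 hpf for snout malformation. Responses were binary and analysed positive-direction relative to DMSO.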

[2] = Tanguay_ZF_120hpf_JAW_legacy: (Legacy) Oregon State University Tanguay Lab 120 Hour Post-fertilization zebrafish Assay for Jaw Malformation (AID 2283638);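 as to AC50: active means more embryos with jaw malformation than DMSO controls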
In short: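 Tropical 5D wild-type embryos, dechorionated with pronase at 4 hpf, were placed singly per well at 6 hpf and statically exposed at 28C until 120 hpf (0.64% DMSO final). Jaw malformation scored as present/absent by brightfield microscopy at 120 hpf, analyzed relative to DMSO.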

[3] = Tanguay_ZF_120hpf_OTIC_legacy: (Legacy) Oregon State University Tanguay Lab 120 Hour Post-fertilization zebrafish Assay for Otic Vesicle Malformation (AID 2283639)
In short: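 Brightfield scoring at 120 hpf, binary present/absent; DMSO negative control, 5uM trimethyltin chloride positive control. Static exposure at 28C, final DMSO 0.64% (vol/vol). Dead embryos not scored for malformation.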

[4] = Tanguay_ZF_120hpf_PE_legacy: (Legacy) Oregon State University Tanguay Lab 120 Hour Post-fertilization zebrafish Assay for Pericardial Edema (AID 2283640);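 as to AC50: potency for increased incidence of pericardial edema versus DMSO baseline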
In short: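 Tropical 5D wild-type zebrafish embryos were exposed statically to 120 hpf at 28C, sealed and foil-covered, in 0.64% DMSO final. Pericardial edema was scored present/absent by brightfield microscopy; dead embryos were not scored.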

[5] = Tanguay_ZF_120hpf_BRAI_legacy: (Legacy) Oregon State University Tanguay Lab 120 Hour Post-fertilization zebrafish Assay for Brain Malformation (AID 2283641)
In short: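 Tropical 5D wild-type zebrafish embryos were exposed statically in sealed, foil-covered plates at 28C until 120 hpf, with 0.64% (vol/vol) final DMSO. Brain malformation was scored present/absent by brightfield microscopy, relative to DMSO baseline.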

[6] = Tanguay_ZF_120hpf_SOMI_legacy: (Legacy) Oregon State University Tanguay Lab 120 Hour Post-fertilization zebrafish Assay for Somite Malformation (AID 2283647)
In short: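 Tropical 5D wild-type zebrafish embryos, dechorionated with pronase at 4 hpf, were placed singly at 6 hpf and statically exposed until 120 hpf at 28C in 0.64% DMSO. Somite malformation was scored present/absent by brightfield microscopy versus DMSO.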

[7] = Tanguay_ZF_120hpf_PFIN_legacy: (Legacy) Oregon State University Tanguay Lab 120 Hour Post-fertilization zebrafish Assay for Pectoral Fin Malformation (AID 2283648);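 also: each larva judged yes or no for fin defect by brightfield with dead larvae skipped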
In short: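 Scoring of pectoral fin malformation was binary, made at 120 hpf on larvae exposed statically from 6 hpf after enzymatic chorion removal. Activity was fitted upward relative to DMSO controls at 0.64% (vol/vol).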

[8] = Tanguay_ZF_120hpf_CFIN_legacy: (Legacy) Oregon State University Tanguay Lab 120 Hour Post-fertilization zebrafish Assay for Caudal Fin Malformation (AID 2283649)
In short: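 Tropical 5D wild-type embryos, dechorionated with pronase at 4 hpf, were placed singly in wells at 6 hpf and statically exposed to compound at 28C until 120 hpf (0.64% DMSO). Caudal fin malformation was scored present/absent by brightfield microscopy.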

[9] = Tanguay_ZF_120hpf_PIG_legacy: (Legacy) Oregon State University Tanguay Lab 120 Hour Post-fertilization zebrafish Assay for Pigmentation Malformation (AID 2283650)
In short: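 Endpoint is incidence of abnormal pigmentation at 120 hpf in dechorionated 5D zebrafish exposed singly from 6 hpf at 28C, DMSO vehicle at 0.64%. Embryos dying by 24 or 120 hpf are excluded from scoring.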

[10] = Tanguay_ZF_120hpf_CIRC_legacy: (Legacy) Oregon State University Tanguay Lab 120 Hour Post-fertilization zebrafish Assay for Circulatory Malformation (AID 2283651)
In short: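 Static exposure, 6–120 hpf, 28C, sealed and dark; one dechorionated 5D embryo/well; DMSO 0.64% v/v final. Binary circulation endpoint by brightfield; dead embryos not scored.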

Measured: AC50

OC12N=C(c3ccccc3)SC1Cc1cc(Cl)ccc12 (centres undefined)
inactive: [3] | [5] | [7] | [10]
active: [1] 15.1 µM | [2] 45.3 µM | [4] 45.8 µM | [6] 117 µM | [8] 48.1 µM | [9] 44.5 µM

CCCCOC(=O)c1ccc(O)cc1
active: [1] 24.9 µM | [2] 29.5 µM | [3] 46.5 µM | [4] 35.5 µM | [5] 11.1 µM | [6] 63.7 µM | [7] 46.5 µM | [8] 50.2 µM | [9] 36.9 µM | [10] 40.3 µM

Cc1cn([C@H]2C[C@H](N=[N+]=[N-])[C@@H](CO)O2)c(=O)[nH]c1=O
not listed: [5] | [7]
inactive: all other assays above

Clc1ccccc1C(c1ccccc1)(c1ccccc1)n1ccnc1
active: [2] 1.2 µM | [4] 24.8 µM | [6] 61.3 µM
not listed: [5] | [9]
inactive: all other assays above

CCCCCCCCOC(=O)c1cc(O)c(O)c(O)c1
not listed: [2]
inactive: all other assays above

CCN(Cc1cccc(S(=O)(=O)O)c1)c1ccc(C(=C2C=CC(=[N+](CC)Cc3cccc(S(=O)(=O)O)c3)C=C2)c2ccccc2S(=O)(=O)[O-])cc1
not listed: [5]
inactive: all other assays above

CCN(Cc1cccnc1)C(=O)c1cccc(Cl)c1[C@]1(C)C(=O)N(Cc2ccc(OC)cc2OC)c2ccc(Cl)cc21
not listed: [5] | [10]
inactive: all other assays above

CN(C[C@@H](CC[N+]12CCC(C3CCCCC3)(CC1)CC2)c1ccc(Cl)c(Cl)c1)C(=O)c1cc(C(F)(F)F)cc(C(F)(F)F)c1
not listed: [5] | [9]
inactive: all other assays above

CC(C)(c1cc(Br)c(O)c(Br)c1)c1cc(Br)c(O)c(Br)c1
not listed: [5] | [6] | [7]
inactive: all other assays above

CCN(CC)C(=O)c1cc(S(=O)(=O)Cc2ccccc2)c(N2CCC(c3ccccc3)CC2)cc1N(CC)CCN(C)C
inactive: [3] | [4] | [6] | [7] | [10]
active: [1] 18 µM | [5] 13.8 µM

Cc1occc1C(=O)Nc1ccc(C(=O)N2CCC(F)(F)/C(=C\C(=O)N3CCC(N4CCCCC4)CC3)c3ccccc32)cc1
not listed: [3] | [10]
inactive: all other assays above

Oc1ccccc1
not listed: [2] | [8] | [10]
inactive: all other assays above

CN1C(=O)N(c2ccccc2Br)Cc2cnc(Nc3ccc4c(c3)OCC(CO)O4)nc21 (centres undefined)
active: [1] 2.27 µM | [2] 0.972 µM | [4] 2.66 µM | [9] 49.7 µM
inactive: all other assays above

O=C(O)Cc1cc(I)c(Oc2ccc(O)c(I)c2)c(I)c1
active: [1] 0.0814 µM | [2] 0.089 µM | [9] 0.177 µM
not listed: [5]
inactive: all other assays above

COc1cc(C(=O)NC2CCN(C)CC2)ccc1Nc1ncc2c(n1)N(C1CCCC1)CC(F)(F)C(=O)N2C
active: [1] 10.1 µM | [2] 34.6 µM | [4] 35.6 µM | [5] 12.3 µM
not listed: [10]
inactive: all other assays above

CN1C(=O)CC[C@H]1c1cccnc1
not listed: [3] | [5]
inactive: all other assays above

O=C(O)Cn1c(=O)n(Cc2ccc(Br)cc2F)c(=O)c2ccc(Cl)cc21
not listed: [2]
inactive: all other assays above
